# From PubChem BioAssay (NCI)
# “And” between values parts separate entries of the source, which are not always exact repeats. Equal entries are not always repeated. About 83,000 compounds went through this panel and 20% of them were active in at least one assay; those are over-represented in the sample as a whole.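 For each line, cells grew in 96-well plates with the test compound present at a single concentration for 48 hours.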 The source made the active and inactive calls. The calls were made as follows: active = growth percent below 10; inactive = the rest.
# Key:
# Test in all cases: NCI-60 one-dose screen, 48 h (100 = growth as untreated, 0 = no growth, -100 = all killed)
# Conditions in all cases: 10 µM unless noted
# SK-MEL-2 melanoma = test system: SK-MEL-2 melanoma
# SN12C renal = test system: SN12C renal
# UO-31 renal = test system: UO-31 renal
# TK-10 renal = test system: TK-10 renal
# ACHN renal = test system: ACHN renal
# CAKI-1 renal = test system: CAKI-1 renal
# A498 renal = test system: A498 renal
# HL-60(TB) leukemia = test system: HL-60(TB) leukemia
# CCRF-CEM leukemia = test system: CCRF-CEM leukemia
# MOLT-4 leukemia = test system: MOLT-4 leukemia
# SR leukemia = test system: SR leukemia
# RPMI-8226 leukemia = test system: RPMI-8226 leukemia
# OVCAR-8 ovarian = test system: OVCAR-8 ovarian
# OVCAR-5 ovarian = test system: OVCAR-5 ovarian
# SK-OV-3 ovarian = test system: SK-OV-3 ovarian
# IGROV1 ovarian = test system: IGROV1 ovarian
# OVCAR-3 ovarian = test system: OVCAR-3 ovarian
# HS 578T breast = test system: HS 578T breast
# OVCAR-4 ovarian = test system: OVCAR-4 ovarian
# EKVX NSCLC = test system: EKVX NSCLC
SMILES,growth (SK-MEL-2 melanoma),growth (SN12C renal),growth (UO-31 renal),growth (TK-10 renal),growth (ACHN renal),growth (CAKI-1 renal),growth (A498 renal),growth (HL-60(TB) leukemia),growth (CCRF-CEM leukemia),growth (MOLT-4 leukemia),growth (SR leukemia),growth (RPMI-8226 leukemia),growth (OVCAR-8 ovarian),growth (OVCAR-5 ovarian),growth (SK-OV-3 ovarian),growth (IGROV1 ovarian),growth (OVCAR-3 ovarian),growth (HS 578T breast),growth (OVCAR-4 ovarian),growth (EKVX NSCLC)
Cc1cc(Br)c([N+](=O)[O-])cc1[N+](=O)[O-],111% (inactive),101% (inactive),114% (inactive),110% (inactive),106% (inactive),88.5% (inactive),97.9% (inactive),59.4% (inactive),60.5% (inactive),71.1% (inactive),40.4% (inactive),120% (inactive),94.9% (inactive),107% (inactive),104% (inactive),110% (inactive),103% (inactive),105% (inactive),–,–
NC(=O)Oc1cc(OC(N)=O)cc(N(CCCl)CCCl)c1,93.2% (inactive),37.5% (inactive),34.5% (inactive),103% (inactive),15.7% (inactive),-24.7% (active),77.6% (inactive),15.1% (inactive),13.4% (inactive),–,-17.1% (active),59.7% (inactive),28.5% (inactive),91.3% (inactive),76% (inactive),91.2% (inactive),82.8% (inactive),107% (inactive),74.7% (inactive),–
COc1ccc2c(c1)C1(C)CCN(C)CC(C1)C2O (stereo not drawn),105% (inactive),99.3% (inactive),86.9% (inactive),95% (inactive),104% (inactive),119% (inactive),99.5% (inactive),89.1% (inactive),94.3% (inactive),–,94.2% (inactive),98.7% (inactive),101% (inactive),99.3% (inactive),107% (inactive),–,109% (inactive),116% (inactive),103% (inactive),–
CN1CCC2(CC1)C(C#N)C(=O)NC(=O)C2C#N (stereo not drawn),113% (inactive),105% (inactive),91.9% (inactive),125% (inactive),110% (inactive),92% (inactive),95.8% (inactive),107% (inactive),104% (inactive),100% (inactive),86.5% (inactive),109% (inactive),99% (inactive),104% (inactive),110% (inactive),–,117% (inactive),–,97.3% (inactive),–
c1ccc2c(c1)sc1ccccc12,113% (inactive),98.4% (inactive),79.2% (inactive),–,89.6% (inactive),84.4% (inactive),113% (inactive),–,103% (inactive),104% (inactive),105% (inactive),103% (inactive),101% (inactive),95.7% (inactive),104% (inactive),98.2% (inactive),116% (inactive),104% (inactive),105% (inactive),–
Nc1ccc(S(=O)(=O)F)cc1,–,105% (inactive),86.3% (inactive),92.7% (inactive),109% (inactive),101% (inactive),94.8% (inactive),91.9% (inactive),–,93.3% (inactive),84.7% (inactive),98.9% (inactive),107% (inactive),102% (inactive),105% (inactive),105% (inactive),111% (inactive),–,130% (inactive),–
Nc1cccnc1,–,102% (inactive),107% (inactive),102% (inactive),113% (inactive),104% (inactive),112% (inactive),106% (inactive),98.7% (inactive),101% (inactive),90.4% (inactive),105% (inactive),104% (inactive),116% (inactive),105% (inactive),106% (inactive),119% (inactive),–,129% (inactive),115% (inactive)
N#CC(C#N)=C(C#N)C#N,–,110% (inactive),90.9% (inactive),–,94.8% (inactive),125% (inactive),110% (inactive),107% (inactive),–,102% (inactive),105% (inactive),101% (inactive),96% (inactive),101% (inactive),109% (inactive),108% (inactive),107% (inactive),103% (inactive),104% (inactive),–
O=C1C(=C(O)c2ccccc2)C(=O)c2ccccc21,–,–,–,–,–,–,–,97.6% (inactive),–,–,–,–,–,–,–,–,–,–,–,–
O=C1c2ccccc2C(=O)N1N1CC1c1ccccc1 (stereo not drawn),–,104% (inactive),91.3% (inactive),107% (inactive),104% (inactive),95.7% (inactive),104% (inactive),102% (inactive),94.7% (inactive),83.5% (inactive),77.9% (inactive),101% (inactive),112% (inactive),113% (inactive),102% (inactive),95.4% (inactive),107% (inactive),–,–,–
N#Cc1ccc(Cl)cc1,–,107% (inactive),94.6% (inactive),60.3% (inactive),102% (inactive),111% (inactive),134% (inactive),83.9% (inactive),99.5% (inactive),–,–,106% (inactive),109% (inactive),109% (inactive),109% (inactive),104% (inactive),114% (inactive),–,–,117% (inactive)
CCOP(=O)(OCC)C(=O)N(CC)CC,103% (inactive),103% (inactive),104% (inactive),–,105% (inactive),103% (inactive),95.4% (inactive),91.8% (inactive),89.1% (inactive),–,91.2% (inactive),89.2% (inactive),96.1% (inactive),111% (inactive),104% (inactive),–,109% (inactive),101% (inactive),96.5% (inactive),–
CCOC(=O)c1c(SC)nc(-c2ccc(Cl)cc2)sc1=N,–,–,–,6.59% [100 µM] (active) and 15.8% [100 µM] (inactive),–,–,–,–,–,–,–,–,–,–,–,–,–,–,–,–
ClCc1ccc(Cl)c(Cl)c1,–,97.9% (inactive),91.2% (inactive),–,96.8% (inactive),109% (inactive),95.5% (inactive),105% (inactive),96.3% (inactive),105% (inactive),101% (inactive),109% (inactive),104% (inactive),98.7% (inactive),106% (inactive),–,114% (inactive),103% (inactive),106% (inactive),–
CCCC[C@@H]1CCN2C[C@@H](O)[C@@H](O)[C@@H]2[C@H]1O,–,–,–,113% [100 µM] (inactive) and 98.7% [100 µM] (inactive),–,–,–,–,–,–,–,–,–,–,–,–,–,–,–,–
Oc1ccccc1C=NCCN=Cc1ccccc1O,106% (inactive),–,92.3% (inactive),104% (inactive),103% (inactive),102% (inactive),77.9% (inactive),115% (inactive),90% (inactive),106% (inactive),98.5% (inactive),95.1% (inactive),110% (inactive),104% (inactive),102% (inactive),118% (inactive),102% (inactive),106% (inactive),109% (inactive),–
CC1(C)CN=C(NN=C(/C=C/c2ccc(C(F)(F)F)cc2)/C=C/c2ccc(C(F)(F)F)cc2)NC1,–,-74.3% (active),8.51% (active),-17.9% (active),-84.2% (active),-76.9% (active),2.54% (active),-59.7% (active),-24.9% (active),-59.1% (active),-57% (active),-26.8% (active),-64% (active),-87.5% (active),-7.65% (active),22% (inactive),-88% (active),-38% (active),–,–
